The entries come from a sample that favours hits as a whole.
14-3-3g Raf: alters human 14-3-3 gamma binding to Raf peptide; P61981; FP, 14-3-3gamma / TMR-pS259-Raf peptide binding; inhibition, % at 40 µM; actives 0.19% (n = 160,000); in the data active means inhibition above about 30%;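 further: 0% = protein plus tracer without compound and 100% = blank with tracer alone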
Target sequence (P61981 whole entry, looked up): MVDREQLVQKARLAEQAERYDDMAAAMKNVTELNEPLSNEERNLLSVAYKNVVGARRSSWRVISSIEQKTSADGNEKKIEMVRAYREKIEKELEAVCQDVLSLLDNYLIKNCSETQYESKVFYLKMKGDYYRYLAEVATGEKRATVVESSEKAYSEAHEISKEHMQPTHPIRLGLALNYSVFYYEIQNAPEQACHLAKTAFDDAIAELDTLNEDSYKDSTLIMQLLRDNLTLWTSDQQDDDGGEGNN
Numbers without * were called inactive; + = active, no number; ! = repeats disagree.

SMILES	14-3-3g Raf
Cc1ccc(-c2nnc(N3CCN(C(=O)CSc4ncn[nH]4)CC3)c3ccccc23)cc1	-5
CC(C)c1ccc(-c2c(C#N)c(N)nc3c2CCC3)cc1	-7
O=C(CN(Cc1ccccc1)S(=O)(=O)c1ccc(Br)cc1)NCc1ccncc1	-2
O=C(O)CCCNc1cc(N2CCC3(CC2)OCCO3)c2noc3c2c1C(=O)c1ccccc1-3	-52
COc1ccc2nc(-c3ccc([N+](=O)[O-])cc3)nc(-c3ccccc3)c2c1	-2
CC(C)(CO)NS(=O)(=O)c1ccc2c(c1)oc(=O)c1cc(S(=O)(=O)NC(C)(C)CO)ccc12	-8
CCCc1ccc(O)c(N=Cc2cc(Br)cc(OCC)c2O)c1	-134
Cc1ccc(N=Cc2cc(-c3ccccc3)oc2S)c(C)c1	90*
COc1ccc(C(=O)Nc2cccc(C(C)=O)c2)cc1	-11
Cc1ccc2nc(C)cc(NCCO)c2c1	4
CN(C(=O)c1ccc2c(c1N)C(=O)c1ccccc1C2=O)c1ccccc1	132*
CC(=O)C(c1ccccc1)C(C#N)(C#N)C(C#N)C#N (stereo unspecified)	67*
COc1ccc2cc3cc(C(=O)NC(C)CCc4ccccc4)sc3nc2c1 (stereo unspecified)	-5
Cc1c(Cl)c(C)c([N+](=O)[O-])c(O)c1C=Nc1ccc(C(=O)O)cc1	45*
C=Cc1c(C)c2cc3[nH]c(cc4nc(cc5nc(cc1[nH]2)C(C)=C5CCC(=O)O)C(CCC(=O)O)=C4C)c(C)c3C=C	+
COCCn1cc(C(=O)N2CCN(c3ccccn3)CC2)c2c3ccccc3n(C)c2c1=O	-7
Cc1nnc(C)n1N1C(=O)c2cccc3cccc(c23)C1=O	-6
COc1ccc(C2C(=O)N(C3CCCC3)CC(=O)N2Cc2cccs2)cc1 (stereo unspecified)	-5
CC(=O)Nc1ccc(NC2=CC(=NS(=O)(=O)c3cccs3)c3ccccc3C2=O)cc1	-2
CCc1ccc(C(=O)c2c[nH]c3ccc(OC)cc3c2=O)cc1	-18
O=C(c1cccc(F)c1)N1CCN(S(=O)(=O)c2ccc([N+](=O)[O-])cc2)CC1	6
O=C(Oc1ccc(OC(=O)c2cccnc2)cc1)c1cccnc1	-29
COc1ccc(OC)c(NC(=O)CCN2CCCCC2)c1	3
CCOc1ccc(N(CC)C(=O)c2cc3cc4ccc(OC)cc4nc3o2)cc1	14
O=C(C1CCN(S(=O)(=O)c2cccc3nsnc23)CC1)N1CCc2ccccc2C1	-2
SMILES	14-3-3g Raf
Cc1c2occ(-c3ccc(Br)cc3)c2cc2c3c(c(=O)oc12)CCC3	-8
O=C1CN(S(=O)(=O)c2ccc(F)cc2)CC(=O)N1CCc1ccccc1	-6
CCCOc1ccc(N2C(=O)C3C4C=CC(CC4)C3C2=O)cc1 (stereo unspecified)	-5
NC(=O)C1(N2CCCCC2)CCN(CC(=O)Nc2ccc(Oc3ccccc3)cc2)CC1	-1
Clc1ccc(-c2cn3c4ccccc4n(CCN4CCCCC4)c3n2)cc1	-8
COc1ccc(N=Cc2cc([N+](=O)[O-])cc(Br)c2O)cc1OC	9
CCOc1ccc2[nH]c(=O)c(CN(CC3COCCO3)C(=O)C3CC3)cc2c1 (stereo unspecified)	39*
O=C(Nc1cccc(N=Cc2c(O)ccc3cc([N+](=O)[O-])ccc23)c1)c1ccc(F)cc1	-1
COc1ccc(-c2noc(COc3cc(C)c(Cl)c(C)c3)n2)cc1OC	2
COc1ccc(C(=O)CSc2nnc(-c3ccc4c(c3)OCO4)n2-c2ccccc2)cc1	11
CSc1nnc2c(n1)OC(C1CC=C(C)CC1)Nc1ccccc1-2 (stereo unspecified)	37*!
O=C(C1=C(O)C(=O)N(c2nncs2)C1c1cccc(Br)c1)c1cccs1 (stereo unspecified)	84*
Cc1ccc(C(=O)COC(=O)CCC(=O)Nc2cccc(Cl)c2)cc1[N+](=O)[O-]	-7
Nc1nonc1-c1nc2ccccc2n1Cc1ccccc1	-19
COc1ccc(-c2ccc3c(N)c(C(=O)c4ccc5c(c4)OCCO5)sc3n2)cc1	71*
O=C1c2cccc3c(Nc4ccccc4)ccc(c23)C(=O)N1c1ccccc1	-9
O=C(CN1CCN(S(=O)(=O)c2ccc(F)cc2)CC1)Nc1ccccc1C(F)(F)F	7
Oc1ccc2ccccc2c1C=Nc1nc2c(s1)CCCC2	36*
O=C(NCc1ccc(F)cc1)C(Sc1ccccc1)c1ccccc1 (stereo unspecified)	-1
O=C1c2ccc(N3Cc4ccccc4C3)cc2C(=O)N1c1ccccc1	-10
Cc1ccccc1N(C)S(=O)(=O)c1ccc2[nH]cc(C(=O)NCC3CCCO3)c(=O)c2c1 (stereo unspecified)	-6
O=C(c1ccccc1)N1CCN(c2nc3ccc([N+](=O)[O-])cc3s2)CC1	-8
O=C(Cn1nnc(-c2ccccc2F)n1)Nc1ccc(C(=O)N2CCOCC2)cc1	6
CSc1nnc2c(n1)OC(c1ccc(OCc3ccccc3)cc1)Nc1ccccc1-2 (stereo unspecified)	33*
CCOC(=O)c1ccc(N2C(=O)c3cccc4c(Cl)ccc(c34)C2=O)cc1	-41
SMILES	14-3-3g Raf
COc1ccc(N2C(=O)CSC2c2ccc(Br)cc2)cc1 (stereo unspecified)	13
COC(=O)c1sc(NC(=O)c2c(-c3ccccc3)noc2C)c(C(=O)OC)c1C	-22
O=C(CSc1nnc2sc3ccccc3n12)c1ccco1	-3
CCc1c(C(=O)NCCc2ccc(OC)c(OC)c2)[nH]c(C)c1C(C)=O	-13
CCN(CC)CCOC(=O)c1c(C)nn2c3ccccc3n(C)c12	-4
COc1ccc(N=Cc2cc(Cl)cc([N+](=O)[O-])c2O)cc1Cl	-20
O=C(c1cccs1)N1CC(=O)N(CCc2ccccc2)C(=O)C1	-33
O=C(O)CCCN1C(=O)c2cccc3c(O)ccc(c23)C1=O	138*
CSc1nnc2c(n1)OC(c1ccccc1C)Nc1ccc(Br)cc1-2 (stereo unspecified)	49*
Cc1cccc(NC(=O)CCN2C(=S)NC(C)(C)CC2C)c1C (stereo unspecified)	4
Fc1ccccc1C1C=C(c2cccnc2)Nc2nc3ccccc3n21 (stereo unspecified)	47*
CCCOC(=O)C1=C(C)NC2=C(C(=O)CC(c3ccccc3OC)C2)C1c1cccc(O)c1 (stereo unspecified)	-5
CC(O)CCc1nc2ccccc2[nH]1 (stereo unspecified)	5
COc1ccc(C2C(C(=O)c3cccs3)=C(O)C(=O)N2c2nnc(C)s2)cc1OC (stereo unspecified)	-5
Cc1nc2c(C(=O)N3CCOCC3)cnn2c(C)c1Cc1ccc(Cl)cc1	-8
CCOC(=O)c1[nH]c(C)c(C(=O)NC2CCCCC2)c1C	-7
CCN(CC)S(=O)(=O)c1ccc2oc(C(=O)Nc3cccc(OC)c3)c(C)c2c1	-34
CCc1cccc(N=Cc2c(O)c(C(=O)Nc3ccccc3)cc3ccccc23)c1	6
Nc1nnc(SCC(=O)NCc2ccc3c(c2)OCO3)s1	13
COCCNC(=O)c1c[nH]c2ccc(S(=O)(=O)N(C)c3ccc(F)cc3)cc2c1=O	-5
Cc1cc(OCC(=O)Nc2ccc3c(c2)oc2ccccc23)cc(C)c1Cl	-3
O=C(Nc1cccnc1Cl)c1cc(-c2ccco2)on1	-160
COc1ccc(C=Nc2ccccc2)cc1	-12
CSc1nnc2c(n1)OC(c1ccncc1)Nc1ccccc1-2 (stereo unspecified)	-7
O=C(O)c1ccc2c(c1)C1C=CCC1C(c1ccccn1)N2 (stereo unspecified)	62*
COc1ccc(OC)c(S(=O)(=O)NCc2csc(-c3ccccc3)n2)c1	-4

Assay outcomes as filed in PubChem BioAssay.
